The record followed here is PubChem BioAssay (NCI).

Among the test systems are DU-145 prostate; K-562 leukemia; MALME-3M melanoma; MDA-MB-231 breast; RXF 393 renal; SF-268 CNS; SF-295 CNS; SF-539 CNS; UACC-257 melanoma; M14 melanoma; HCT-15 colon; HT29 colon; SNB-75 CNS; SNB-19 CNS; U251 CNS; PC-3 prostate; SK-MEL-5 melanoma; UACC-62 melanoma; LOX IMVI melanoma; SK-MEL-28 melanoma.
Assay in all cases: NCI-60 one-dose screen, 48 h (100 = growth as untreated, 0 = no growth, -100 = all killed)
Details in all cases: 10 µM unless noted

This is part of a sample that, as a whole, favours compounds with a hit. Of some 83,000 tested, about 20% had one in any assay.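 A percent growth of 40 corresponds to 60% growth inhibition; 0 means no net growth; -100 means all cells died. Active threshold: below 10.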 Values without a mark were called inactive. Active and inactive are the calls of the source.

On to `Nc1ccc2c(c1)Cc1cc(NC(=O)C(F)(F)F)ccc1-2`, for which the growth in the assay on DU-145 prostate is 99.2%; in the assay on K-562 leukemia, 108%; in the assay with MALME-3M melanoma, 108%; in the assay on MDA-MB-231 breast it was 71.2%; in the assay with RXF 393 renal, 113%; with SF-268 CNS, 96.1%. Besides, the growth with SF-295 CNS is 99.8%; in the assay on SF-539 CNS, 97.6%; in the assay on UACC-257 melanoma it was 104%; in the assay on M14 melanoma it was 109%; with HCT-15 colon it was 96.4%; in the assay on HT29 colon it was 90.8%. Besides, the growth with SNB-75 CNS is 98.6%; with SNB-19 CNS it was 101%; in the assay with U251 CNS, 96.2%; in the assay with PC-3 prostate, 99.5%; in the assay on SK-MEL-5 melanoma, 98.4%; in the assay on UACC-62 melanoma it was 93.7%. Moreover, the growth in the assay on LOX IMVI melanoma and in the assay on SK-MEL-28 melanoma was 102% in each case.
For `O=C1CC(c2ccccc2)Cc2nc3ccc(Cl)cc3cc21` (stereo not given), the growth in the assay with DU-145 prostate was 0.185% (active); in the assay on K-562 leukemia, 6.83% (active); with MALME-3M melanoma, 34%; in the assay on MDA-MB-231 breast, 19.5%; in the assay on RXF 393 renal, 21.8%; in the assay on SF-268 CNS, 45.2%. Moreover, the growth in the assay with SF-295 CNS was -3.44% (active); with SF-539 CNS it was -12% (active); with UACC-257 melanoma it was 69.1%; with M14 melanoma, 8.98% (active); in the assay with HCT-15 colon it was 13.9%; in the assay with HT29 colon, 4.39% (active). In addition, the growth was 29.7% in the assay with SNB-75 CNS; 24.9% with SNB-19 CNS; 18.8% with U251 CNS; 27.7% in the assay on PC-3 prostate; -14.3% (active) in the assay with SK-MEL-5 melanoma; 29.3% with UACC-62 melanoma. For the same molecule, the growth in the assay with LOX IMVI melanoma is 29.7%; with SK-MEL-28 melanoma, 50.6%.
As for `CCCCCCCCCN(CCCCCCCCC)C(C)C(=O)c1ccc2cc(Br)c3ccccc3c2c1` (stereo not given), the growth is 88.6% with DU-145 prostate; 39.2% in the assay on K-562 leukemia; 118% with MALME-3M melanoma; 68.9% with MDA-MB-231 breast; 99.4% in the assay on RXF 393 renal; 87.1% in the assay with SF-268 CNS. In addition, the growth in the assay on SF-295 CNS was 100%; in the assay on SF-539 CNS, 81.2%; with UACC-257 melanoma it was 98.7%; in the assay with M14 melanoma, 55.7%; with HCT-15 colon, 47.1%; in the assay with HT29 colon it was 30.1%. For the same molecule, the growth was 84.5% with SNB-75 CNS; 92% in the assay with SNB-19 CNS; 70.9% in the assay with U251 CNS; 75.2% in the assay on PC-3 prostate; 88.5% with SK-MEL-5 melanoma; 92.8% in the assay with UACC-62 melanoma. Also, the values for the growth with LOX IMVI melanoma and with SK-MEL-28 melanoma were 63.9% and 109%, respectively.
On to `C=CCCCCOc1ccccc1-c1cnc(OCCCCC=C)n1C`, for which the growth with DU-145 prostate is 92.6%; in the assay on K-562 leukemia it was 30.5%; in the assay with MALME-3M melanoma, 62.8%; in the assay on MDA-MB-231 breast it was 66.5%; in the assay with RXF 393 renal, 90.5%; with SF-268 CNS, 79.6%. The growth was 70.1% with SF-295 CNS; 81% with SF-539 CNS; 66.6% with UACC-257 melanoma; 72.6% in the assay with M14 melanoma; 52.2% in the assay with HCT-15 colon; 18.1% in the assay with HT29 colon. Also, the growth in the assay with SNB-75 CNS is 81.9%; in the assay on SNB-19 CNS it was 91.1%; with U251 CNS, 68.6%; with PC-3 prostate it was 73.5%; in the assay with SK-MEL-5 melanoma, 83.7%; in the assay on UACC-62 melanoma it was 55.7%. Also, the growth in the assay with LOX IMVI melanoma was 69.1%; in the assay on SK-MEL-28 melanoma, 73.4%.
Take `Clc1ccccc1/C=N\Nc1ccccn1`: the growth was 105% in the assay on DU-145 prostate; 94.8% in the assay on K-562 leukemia; 110% in the assay on MALME-3M melanoma; 83.3% in the assay on MDA-MB-231 breast; 107% in the assay on RXF 393 renal; 96.3% in the assay on SF-268 CNS. Moreover, the growth with SF-295 CNS is 95.7%; in the assay on SF-539 CNS, 98.5%; in the assay on UACC-257 melanoma, 105%; in the assay on M14 melanoma, 124%; in the assay with HCT-15 colon it was 77.6%; with HT29 colon, 94.3%. The growth in the assay with SNB-75 CNS was 74.8%; with SNB-19 CNS, 90.6%; in the assay with U251 CNS, 95.4%; in the assay on PC-3 prostate, 104%; in the assay on SK-MEL-5 melanoma, 89.2%; with UACC-62 melanoma, 85.3%. In addition, the growth with LOX IMVI melanoma is 93%; in the assay with SK-MEL-28 melanoma it was 99.2%.
Consider `Cc1cc(C)c(O)c(CNCCCCCCNCc2cc(C)cc(C)c2O)c1`, for which the growth was 7.45% (active) in the assay on DU-145 prostate; -63% (active) with K-562 leukemia; -81.9% (active) in the assay with MALME-3M melanoma; -44% (active) in the assay with MDA-MB-231 breast; -2.77% (active) in the assay with RXF 393 renal; 23.9% with SF-268 CNS. The growth in the assay on SF-295 CNS was -83.6% (active); with SF-539 CNS, -85.3% (active); in the assay on UACC-257 melanoma it was -80.6% (active); in the assay with M14 melanoma it was -79.9% (active); in the assay with HCT-15 colon it was -53.2% (active); in the assay with HT29 colon, -6.14% (active). Besides, the growth was -23.7% (active) in the assay with SNB-75 CNS; -46.1% (active) with SNB-19 CNS; -59.2% (active) in the assay on U251 CNS; 34.7% with PC-3 prostate; -91.8% (active) in the assay on SK-MEL-5 melanoma; -68.9% (active) in the assay with UACC-62 melanoma. Further, the figures for the growth with LOX IMVI melanoma and in the assay on SK-MEL-28 melanoma were -85% (active) and -82.6% (active), respectively.
In the case of `CCCCOC(=O)c1cccc([N+](=O)[O-])c1`, the growth is 117% in the assay with DU-145 prostate; 144% in the assay with K-562 leukemia; 117% in the assay on MALME-3M melanoma; 121% in the assay on MDA-MB-231 breast; 111% with RXF 393 renal; 110% in the assay on SF-268 CNS. Besides, the growth is 101% in the assay on SF-295 CNS; 105% in the assay with SF-539 CNS; 93.6% in the assay on UACC-257 melanoma; 105% in the assay with M14 melanoma; 118% in the assay with HCT-15 colon; 107% with HT29 colon. The growth in the assay with SNB-75 CNS is 94.9%; in the assay with SNB-19 CNS, 113%; in the assay with U251 CNS it was 97.4%; with PC-3 prostate it was 95%; in the assay with SK-MEL-5 melanoma it was 110%; in the assay on UACC-62 melanoma it was 108%. Moreover, the growth was 108% in the assay with LOX IMVI melanoma and 119% in the assay on SK-MEL-28 melanoma.
